This is an account of results in PubChem BioAssay AID1220 (Sanford-Burnham Center for Chemical Genomics, 2008).

Among all 190,000 compounds or so, about 1,300 (0.68%) were called active. This excerpt belongs to a sample that is enriched for actives. Unmarked numbers belong to inactive results. Cut-off read from the data, not from the text of the source: active = inhibition above about 50%; inactive = the rest.

For the assay, the target named is Mannose-6-phosphate isomerase (Homo sapiens) (UniProt P34949). Briefly: human PMI inhibitors, high substrate, primary screen, biochemical, fluorescence intensity, high mannose 6-phosphate (AID 1220). To be noted: recombinant PMI enzyme, coupled fluorescence intensity; at 20 µM; stronger effect = higher value.
Chain of Mannose-6-phosphate isomerase (Homo sapiens) (P34949 whole entry, looked up): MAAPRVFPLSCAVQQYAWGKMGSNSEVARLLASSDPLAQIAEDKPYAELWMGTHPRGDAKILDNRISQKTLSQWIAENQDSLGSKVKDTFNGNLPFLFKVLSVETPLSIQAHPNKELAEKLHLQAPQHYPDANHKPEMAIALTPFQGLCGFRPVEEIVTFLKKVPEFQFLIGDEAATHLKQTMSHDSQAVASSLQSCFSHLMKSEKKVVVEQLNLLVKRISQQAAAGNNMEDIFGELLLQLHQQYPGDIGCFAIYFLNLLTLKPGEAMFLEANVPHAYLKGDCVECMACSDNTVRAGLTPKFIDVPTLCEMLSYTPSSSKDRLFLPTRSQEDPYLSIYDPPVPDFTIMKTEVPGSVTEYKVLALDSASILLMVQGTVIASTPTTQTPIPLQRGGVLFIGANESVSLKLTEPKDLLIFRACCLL
With `COc1cc(C2Nc3ccc4ncccc4c3C3=C2C(=O)CCC3)cc(OC)c1O` (stereo not given), the inhibition is 42.6%.
Regarding `Cc1cc(NC(=O)c2cc(-c3ccco3)on2)n(-c2ccccc2)n1`, the inhibition was 26.3%.
Regarding `CC(=O)c1ccc(NC(=S)NCc2cccnc2)cc1`, the inhibition is -2.6%.
Turning to `O=C1C(Cl)=C(Nc2ccccc2)C(=O)c2ccccc21`, the inhibition is 52.5% (active).
Next, `CCOC(=O)C1CCN(c2cc(=O)n(-c3ccccc3Cl)c(=O)[nH]2)CC1`: -1.4%; `Cn1c(=S)n(/N=C/c2ccc3c(c2)OCO3)c2ccccc21`: -3.6%.
Next, `CCn1ncc([C@@H]2C[C@H]3CN(Cc4ccccc4C)C(=O)[C@]34CCCN24)c1C`: 25.8%.
As for `CC(C)CC(=O)Nc1ccc2nn(-c3ccccc3)nc2c1`, the inhibition is 26.4%.
In the case of `CCOC(=O)c1c(-c2ccccc2)csc1NC(=S)N(CC)CC`, the inhibition was 14.7%.
In the case of `COc1ccc(CC(=O)Nc2ccc(OC)c(NC(=O)c3ccco3)c2)cc1`, the inhibition is 11.2%.
Consider `CCCCN(CC)C(=O)Cc1ccc(Br)cc1`, for which the inhibition is 6.7%.
With `COc1cc2c(cc1/C=C/C(=O)O)OC(C)C2` (stereo not given), the inhibition was 13.7%.
Turning to `O=C(Nc1cccc2cccnc12)c1cccc2ccccc12`, the inhibition is -6.9%.
The value for `CCCC12CN3CCN(CC(C3)/C1=N\NC(=O)c1ccccc1Cl)C2` was -11.2%; that for `COc1ccc(CCN(Cc2cc3cc(C)cc(C)c3nc2Cl)C(=O)C2CC2)cc1` was 15.7%.
With `Cc1cccc(C)c1NC(=O)CSc1nnc(Cc2ccccc2)o1`, the inhibition is -13.2%.
Next, `CCOc1ccccc1N1CCN(CC(=O)Nc2nnc(CC)s2)CC1`: -13%; `CSc1ccccc1NC(=O)C(=O)c1c[nH]c2ccccc12`: -2.7%.
Consider `CC(=O)N1CCC(=NNS(=O)(=O)c2ccc(C)c([N+](=O)[O-])c2)CC1`, for which the inhibition is -31.5%.
Turning to `Cc1ccc2ccc(C(Nc3ccccn3)c3ccccc3)c(O)c2n1` (stereo not given), the inhibition is 11.4%.
For the compound `Cc1cc(C(=O)Nc2sc3c(c2C#N)CCC(C)C3)cs1` (stereo not given), the inhibition was -2.5%.
`COc1ccc(N2CCN(C(c3cccs3)C(C)NS(=O)(=O)c3ccccc3)CC2)cc1` (stereo not given): the inhibition is 20.1%.
On to `COc1ccc2c(c1)C1=NN(/C(C)=C/C(C)=O)C(c3ccc(F)cc3)C1CC2` (stereo not given), for which the inhibition is 56.3% (active).
As for `CC1(C)Oc2ccc(C(=O)N3CCCCC3)cc2N(CC(=O)NCc2ccccc2)C1=O`, the inhibition was 107% (active).
Turning to `O=C(NCC(c1cccnc1)N1CCN(c2ccccc2)CC1)C1CCCCC1` (stereo not given), the inhibition was 8.8%.
Consider `Cc1ccc(C)c(S(=O)(=O)N2CCN(Cc3ccc(O)c4ncccc34)CC2)c1`, for which the inhibition was 19.7%.
Regarding `COc1nnc(-c2ccc(N3CCCCC3)c(NC(C)=O)c2)c2ccccc12`, the inhibition was -9.2%.
In the case of `CC(=O)N1C(=O)C2(C(C#N)=C(N)Oc3c2c(C)nn3-c2ccccc2)c2ccccc21` (stereo not given), the inhibition is 62.8% (active).
Consider `CCN1CCc2c(C#N)c(N3CCCCC3)nc(NCc3ccccc3)c2C1`, for which the inhibition is 32.5%.
In the case of `COc1ccc(Oc2coc3cc(OC(=O)/C=C/c4ccccc4)ccc3c2=O)cc1`, the inhibition is 6.5%.
Turning to `COc1ccc(-n2c(C(C)n3nc(C)c([N+](=O)[O-])c3C)n[nH]c2=S)cc1` (stereo not given), the inhibition was -11.8%.
The value for `Cc1cc(N2CCOCC2)nc2ccc(NC(=S)N3CCN(Cc4ccccc4)CC3)cc12` was 35.3%.
Consider `c1ccc(COC2CCCN(Cc3nc(-c4cccs4)no3)C2)nc1` (stereo not given), for which the inhibition is 13.3%.
As to `COc1ccc(NC(=O)CSc2cc(C)ccc2C)cn1`, the inhibition is 10.5%.
Turning to `CCn1c(Cc2ccccc2)nnc1SCC(=O)c1cccc([N+](=O)[O-])c1`, the inhibition is 5.6%.
Consider `O=S(=O)(Cc1ccc(Cl)cc1)NCC1CCCO1` (stereo not given), for which the inhibition is 14.9%.
Consider `CCn1c(CN2CCN(CCO)CC2)nc2ccccc21`, for which the inhibition was 2.7%.
`Cc1nc2ccc(Nc3nc4cc(S(=O)(=O)N5CCOCC5)ccc4o3)cc2s1`: the inhibition is 61.9% (active).
On to `CCc1ccc(C=NC23CN4CN(CN(C4)C2)C3)s1`, for which the inhibition is 2%.
`CNC(=O)C(=O)NCCCN1CCOCC1`: the inhibition is -4.4%.
The value for `Nc1n[nH]c(-c2ccccc2[N+](=O)[O-])n1` was -2.3%; that for `O=C(CNC(=S)N(CCCN1CCOCC1)Cc1cccs1)N1CCOCC1` was -1.9%; that for `Cc1ccc(C)c(C(=O)COc2ccc(C)nc2[N+](=O)[O-])c1` was 18.4%.
For the compound `Cc1cc(-c2ccccc2)nc(N(C)N)c1S(C)(=O)=O`, the inhibition is -2.2%.
With `COc1ccc(S(=O)(=O)NCCCCNS(=O)(=O)c2ccc(OC)cc2)cc1`, the inhibition was 1.1%.
Regarding `O=C1C(Cl)=C(NCCN2CCCCC2)C(=O)c2ccccc21`, the inhibition was 54.3% (active).
Turning to `OC(COCc1ccc(Cl)cc1)CN1CCN(CC(O)COCc2ccc(Cl)cc2)CC1` (stereo not given), the inhibition is -11.7%.
The value for `Cc1ccc(Oc2ccc(Cl)cc2N)cc1` was -7.7%.
On to `Cc1noc(C)c1COC(=O)COc1ccc(C#N)cc1`, for which the inhibition was -4.4%.
Next, `CN(C)c1ccc(C(=S)N2CCN(C(=S)Nc3ccc(Cl)cc3)CC2)cc1`: -7.1%; `CSc1nc2ccccc2n1CC(=O)N1CCCCC1`: 8.7%; `Cc1ccc(NC(=O)CN(C)S(=O)(=O)c2cccc3cccnc23)cc1`: 15.3%.
As to `O=C(CS(=O)(=O)c1ccccc1)Nc1nc(-c2ccc(F)cc2)cs1`, the inhibition was 8.2%.
Next, `CCN1/C(=C/c2ccc3cc(C)ccc3[n+]2CC)Sc2cc(C)ccc21`: 15%; `CC(/C=N/NC(=O)CSc1nnc(SCc2ccccc2)s1)=C\c1ccco1`: 54.7% (active); `CC(C)CCNC(=S)Nc1ccccc1F`: -14.2%.
In the case of `COc1ccc(C(=O)/C=C2\NCC3c4ccccc4CCN3C2=O)cc1` (stereo not given), the inhibition is -140%.
In the case of `CCOC(=O)Cc1nnc(-c2ccccc2)o1`, the inhibition was 40.2%.
The value for `COc1ccc(S(=O)(=O)N(C)CC(=O)Nc2ccc(C(N)=O)cc2)cc1OC` was -13.3%; that for `Cc1ccc(C2C(C#N)=C(N)SC(N)=C2C#N)o1` was -7.3%.
